Here are results for 31 compounds from PubChem BioAssay (NCATS).

The nature of assay [1]: Primary qHTS for inhibitors of nuclear receptor binding SET domain protein 2 (NSD2) in an RCH-ACV wild type WT cells (2C) (AID 1645877). Also: nearly all actives have a fitted effect of over 70% in size. Also: potency is read from the fitted curve at half-maximal effect.
The target in assay [2] is Glutathione peroxidase 1 (Homo sapiens) (UniProt P07203). The assay is described as follows: Primary qHTS Assay for Inhibitors of Recombinant Selenoprotein Glutathione Peroxidase 1 (GPX1) (AID 1845191). Also: nearly all actives have a fitted effect of over 65% in size. Also: potency is read from the fitted curve at half-maximal effect. Put shortly: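 GR-coupled readout: NADPH consumption tracked by fluorescence, ex 340/em 450 nm, at t=0 and after 15 min at RT. Final mix 10 nM GPX1, 1 mM GSH, 0.5 mM CHP, 0.5 mM NADPH, 100 nM GR, 0.01% BSA, following 30 min enzyme–compound preincubation.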
Sequence of Glutathione peroxidase 1 (Homo sapiens) (P07203 whole entry, looked up): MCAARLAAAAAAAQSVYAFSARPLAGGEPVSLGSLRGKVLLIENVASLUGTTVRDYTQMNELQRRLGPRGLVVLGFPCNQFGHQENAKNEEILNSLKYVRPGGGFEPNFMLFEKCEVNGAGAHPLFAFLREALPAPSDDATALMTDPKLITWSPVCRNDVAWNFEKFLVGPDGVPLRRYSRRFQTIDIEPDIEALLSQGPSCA
(In qHTS, concentration-response curves come from the screen itself.)

Assay [3] can be described thus: Primary qHTS for inhibitors of nuclear receptor binding SET domain protein 2 (NSD2) in an isogenic RCH-ACV NSD2 p.E1099K mutant (9B) (AID 1645876). Also: nearly all actives have a fitted effect of over 70% in size. Also: potency is read from the fitted curve at half-maximal effect.
Assay [4] deals with Phospholipid hydroperoxide glutathione peroxidase GPX4 (Homo sapiens) (UniProt P36969). As to the kind of experiment: Primary qHTS Assay for Inhibitors of Recombinant Selenoprotein Glutathione Peroxidase 4 (GPX4) (AID 1845192). Also: nearly all actives have a fitted effect of over 65% in size. Also: potency is read from the fitted curve at half-maximal effect. Put shortly:
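Steps: GPX4 plus compound, 30 min RT; add GR/GSH/NADPH master mix; start with cumene hydroperoxide; read 340/450 nm fluorescence at 0 and 15 min. Finals were 200 nM GPX4, 1 mM GSH, 0.5 mM CHP, 0.5 mM NADPH, 100 nM GR.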

A short description of assay [5]: qHTS drug screen for cell cycle checkpoint inhibitors in PARPi-resistant BRCA-mutant ovarian cancer cell lines. (AID 1963452; calls by dose curve). The following applies: PEO1/OlaR viability, CellTiter-Glo luminescence, 96 h, stronger effect = lower value. Put shortly:
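PEO1, PEO4 and PEO1/OlaR ovarian cancer cells, 600 per well, exposed 96 h at 37C to a dilution series. Viability read by CellTiter-Glo luminescence, normalized to DMSO and empty wells; activity summarized as Z-AUC.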

The nature of assay [6]: NCATS anti-infectives library activity on HEK293 viability as a counter-qHTS vs the C. elegans viability qHTS (AID 1745854).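 Also: HEK293 cells exposed to compounds for 24 hr before the viability read; % is scaled to controls: 0 for no effect and ±100 for the full control effect.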 Put shortly:
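Counter-screen for cytotoxicity: HEK293, 24 hr, 37C, compounds up to 41.7 uM final (a dilution series, 1:5). Readout CellTiter-Glo luminescence, 10 min RT. Digitonin control, 83.3 uM final.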

Assay [7] has as its target Rap guanine nucleotide exchange factor 3 (Homo sapiens) (UniProt O95398). The assay is described as follows: Confirmatory qHTS for antagonist of cAMP-regulated guanine nucleotide exchange factor 3 (EPAC1) (AID 1645880). Also: nearly all actives have a fitted effect of over 55% in size. Also: potency is read from the fitted curve at half-maximal effect. Put shortly:
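Released BODIPY-GDP fluoresces less than Rap1-bound BODIPY-GDP; the signal is followed at 480/540 nm at 5-min intervals over 30 min, after 5 min at room temperature. Reactions contain 100 nM EPAC1, 250 nM RAP1B-BODIPY-GDP and 50 uM GDP; results are normalized to ATA and DMSO.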

Assay [8] has the same target. As to the kind of experiment: Confirmatory qHTS for agonist of cAMP-regulated guanine nucleotide exchange factor 3 (EPAC1) (AID 1645881).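 Also: EPAC1 catalysed release of BODIPY-GDP from Rap1B seen as fluorescence loss; 100% = effect of cAMP agonist control; nearly all actives have a fitted effect of over 75% in size.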
In assay [9] the target is Rap guanine nucleotide exchange factor 4 (Homo sapiens) (UniProt Q8WZA2). The assay is described as follows: Confirmatory qHTS for agonist of cAMP-regulated guanine nucleotide exchange factor 4 (EPAC2) (AID 1645884).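 Also: nucleotide exchange releases bodipy-GDP from Rap1 and this lowers its fluorescence; % is scaled to controls: 0 for no effect and ±100 for the full control effect; nearly all actives have a fitted effect of over 65% in size.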
Sequence of Rap guanine nucleotide exchange factor 4 (Homo sapiens) (Q8WZA2 whole entry, looked up): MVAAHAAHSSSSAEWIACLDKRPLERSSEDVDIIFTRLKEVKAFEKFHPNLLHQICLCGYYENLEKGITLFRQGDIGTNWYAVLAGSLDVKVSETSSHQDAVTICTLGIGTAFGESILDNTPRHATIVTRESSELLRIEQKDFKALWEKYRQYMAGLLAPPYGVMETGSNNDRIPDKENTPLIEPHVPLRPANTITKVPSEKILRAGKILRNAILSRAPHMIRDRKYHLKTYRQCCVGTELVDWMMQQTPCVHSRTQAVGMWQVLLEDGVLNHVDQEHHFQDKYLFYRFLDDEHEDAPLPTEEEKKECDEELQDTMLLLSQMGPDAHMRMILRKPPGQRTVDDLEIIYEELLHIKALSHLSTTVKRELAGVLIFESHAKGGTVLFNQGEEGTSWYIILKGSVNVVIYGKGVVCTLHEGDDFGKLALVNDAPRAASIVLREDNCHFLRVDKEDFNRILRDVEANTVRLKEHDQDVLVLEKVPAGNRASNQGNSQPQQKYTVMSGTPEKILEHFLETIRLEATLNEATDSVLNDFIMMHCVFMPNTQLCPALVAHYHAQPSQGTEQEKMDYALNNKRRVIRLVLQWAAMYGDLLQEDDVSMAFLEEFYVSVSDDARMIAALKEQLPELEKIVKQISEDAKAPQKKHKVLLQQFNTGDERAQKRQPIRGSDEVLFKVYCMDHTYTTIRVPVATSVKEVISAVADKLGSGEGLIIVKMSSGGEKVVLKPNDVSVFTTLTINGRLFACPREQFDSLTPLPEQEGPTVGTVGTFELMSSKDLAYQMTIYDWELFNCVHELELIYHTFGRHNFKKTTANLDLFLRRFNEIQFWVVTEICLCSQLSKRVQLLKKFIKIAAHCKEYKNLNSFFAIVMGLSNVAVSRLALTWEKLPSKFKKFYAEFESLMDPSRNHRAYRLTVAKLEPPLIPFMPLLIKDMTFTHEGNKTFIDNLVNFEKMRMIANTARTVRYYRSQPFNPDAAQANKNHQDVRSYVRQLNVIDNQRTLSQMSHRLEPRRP
Where [10] appears, read: measured here: PEO1 parental Z-AUC.

Structures are written as SMILES. Records with an inconclusive call do not appear. Calls of active or inactive are those of the source. Unless noted, calls follow the shape of the dose curve; as a rule, active = well fitted curve in the direction sought with a large enough effect; inconclusive = small, poorly fitted or top-dose-only effect, or another doubt; inactive = no such curve, though single readings can be large; an effect the other way counts as inactive or inconclusive.

Sequence of Phospholipid hydroperoxide glutathione peroxidase GPX4 (Homo sapiens) (P36969 whole entry, looked up): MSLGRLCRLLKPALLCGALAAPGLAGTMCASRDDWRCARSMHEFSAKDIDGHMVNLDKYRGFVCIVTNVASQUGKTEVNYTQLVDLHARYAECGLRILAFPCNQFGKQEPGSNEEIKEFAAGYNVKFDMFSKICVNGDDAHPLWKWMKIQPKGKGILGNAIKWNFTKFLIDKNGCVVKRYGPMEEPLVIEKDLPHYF
Sequence of Rap guanine nucleotide exchange factor 3 (Homo sapiens) (O95398 whole entry, looked up): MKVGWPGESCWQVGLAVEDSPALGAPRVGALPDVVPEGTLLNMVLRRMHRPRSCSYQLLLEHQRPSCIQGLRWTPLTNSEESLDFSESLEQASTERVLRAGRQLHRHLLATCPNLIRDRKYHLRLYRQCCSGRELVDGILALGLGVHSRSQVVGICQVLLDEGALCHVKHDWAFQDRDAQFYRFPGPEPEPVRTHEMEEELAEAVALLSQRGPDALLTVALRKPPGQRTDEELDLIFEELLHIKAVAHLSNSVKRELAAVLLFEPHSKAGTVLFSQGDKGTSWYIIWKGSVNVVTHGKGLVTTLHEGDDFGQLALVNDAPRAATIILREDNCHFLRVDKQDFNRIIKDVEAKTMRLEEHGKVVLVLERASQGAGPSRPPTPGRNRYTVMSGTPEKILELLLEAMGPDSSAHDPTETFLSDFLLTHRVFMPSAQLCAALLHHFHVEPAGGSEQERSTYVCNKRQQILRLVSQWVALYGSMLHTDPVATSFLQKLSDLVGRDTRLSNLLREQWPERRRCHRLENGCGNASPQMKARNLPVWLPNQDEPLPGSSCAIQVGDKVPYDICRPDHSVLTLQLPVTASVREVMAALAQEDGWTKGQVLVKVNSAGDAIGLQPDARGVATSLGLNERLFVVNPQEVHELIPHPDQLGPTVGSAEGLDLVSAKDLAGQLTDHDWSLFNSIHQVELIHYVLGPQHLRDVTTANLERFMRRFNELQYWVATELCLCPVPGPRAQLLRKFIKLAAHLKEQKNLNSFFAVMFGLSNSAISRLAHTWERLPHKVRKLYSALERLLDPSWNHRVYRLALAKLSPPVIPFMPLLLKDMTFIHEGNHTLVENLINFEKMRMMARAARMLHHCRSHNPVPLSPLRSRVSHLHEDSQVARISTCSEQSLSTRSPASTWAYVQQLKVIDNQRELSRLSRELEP

For the compound `C[C@@H]1CC2C3C[C@H](F)C4=CC(=O)C=C[C@]4(C)[C@@]3(F)[C@@H](O)C[C@]2(C)[C@@]1(OC(=O)c1ccco1)C(=O)SCF` (stereo partly specified), the Potency result in assay [1] and in assay [2] was “inactive” throughout.
Consider `CCn1c(-c2nonc2N)nc2cncc(C(=O)N3CC[C@H](N)C3)c21`, for which, in assay [3], the Potency is 10.3 µM (active). The Potency result in assay [2] is “inactive”.
With `CC1=C(c2ccc(O)cc2)[C@H](c2ccc(OCCN3CCCCC3)cc2)Oc2cc(O)ccc21`, the Potency result in assay [3], in [2] and in assay [4] was “inactive” each time. Further, the Z-AUC is 0.716 (inactive) in assay [5], 0.402 in assay [5] (setting [10]) and -0.752 in assay [5] (measured here: PEO4 Z-AUC).
Turning to `C[C@@H]1COCCN1c1cc(-c2ccnn2C)c2ccnc(-c3ccn[nH]3)c2n1`, the Potency in [3] was 0.209 µM (active); in [1] it was 0.186 µM (active); in assay [4] it was 20.2 µM (active). In addition, the Z-AUC in assay [5] was -0.499 (inactive); in assay [5] (setting [10]), -1.38; in [5] (measured here: PEO4 Z-AUC), -1.35.
With `COc1ccc(-c2ccc3c(N4CCOC[C@@H]4C)nc(N4CCOC[C@@H]4C)nc3n2)cc1CO`, the Potency in assay [3] was 0.059 µM (active); in [1], 0.0934 µM (active); in assay [2] it was 18.3 µM (active); in assay [4] it was 16.1 µM (active). Further, the Z-AUC in assay [5] was 1.14 (inactive); in assay [5] (setting [10]), 0.497; in [5] (measured here: PEO4 Z-AUC), 0.69.
Take `COc1ccc2c(c1)[C@@H]1C[C@]1(C(=O)N1[C@@H]3CC[C@H]1CN(C)C3)Cn1c-2c(C2CCCCC2)c2ccc(C(=O)NS(=O)(=O)N(C)C)cc21`: in assay [3], the Potency was 20.6 µM (active). For the same compound, the compound was classed as inactive in assay [6].
As to `CCc1cc(/C(C)=N/OCc2ccc(C3CCCCC3)c(C(F)(F)F)c2)ccc1CN1CC(C(=O)O)C1`, the Potency entry in [3], in [1], in assay [2] and in assay [4] was “inactive” throughout. Moreover, the results for the Z-AUC in assay [5], in assay [5] (setting [10]) and in assay [5] (measured here: PEO4 Z-AUC) were -0.0137 (inactive), -0.327 and 0.118, respectively.
With `C[C@@H](C(=O)Nc1ccc(Cl)cc1)C1CCC(c2ccnc3ccc(F)cc23)CC1` (stereo partly specified), the Potency in assay [3] was 14.8 µM (active); in assay [1], 13.2 µM (active). Further, the Potency entry in [2] and in assay [4] was “inactive” throughout. Further, the Z-AUC was -1.08 (inactive) in assay [5], -1.14 in [5] (setting [10]) and -0.907 in assay [5] (measured here: PEO4 Z-AUC).
Turning to `O=C(c1ccc(Nc2nc(C3CC3)cn3c(-c4cn[nH]c4)cnc23)c(F)c1)N1CCOCC1`, the Potency in assay [3] and in assay [1] was 9.34 µM (active) in each case. Also, the Potency result in assay [2] and in [4] was “inactive” in each case. Moreover, the values for the Z-AUC in assay [5], in assay [5] (setting [10]) and in assay [5] (measured here: PEO4 Z-AUC) were 0.98 (inactive), 0.912 and 1.07, respectively.
For the compound `C[C@@H]1CCC(=O)N(CC[C@H](Oc2ccccc2)c2ccccc2)CC1`, the Potency result in assay [7], in [8] and in assay [9] was “inactive” each time.
Turning to `COc1cc(OC)c2c(-c3ccccc3)cc(=O)oc2c1`, the Potency result in assay [7] and in assay [8] was “inactive” each time. Also, the activation in assay [9] is 5.59% [at 17.1 µM, percent relative to cAMP agonist control] (inactive).
Regarding `C/C=C(\C)C(=O)OC1C(OC(=O)C2(C)OC2C)c2cc3ccc(=O)oc3cc2OC1(C)C` (stereo unspecified), the Potency entry in assay [7], in [8] and in [9] was “inactive” each time.
Turning to `Cc1ccc(CN2C(=O)CSC2c2ccc(F)cc2)cc1` (stereo unspecified), the Potency result in assay [7], in assay [8] and in [9] was “inactive” throughout.
Regarding `Cc1ccc(S(=O)(=O)N2[C@@H](c3cccc(Cl)c3)C(C(=O)O)=CC[C@H]2c2ccc(C(C)C)cc2)cc1`, the Potency in assay [7] was 67.5 µM (active). For the same compound, the Potency entry in [8] and in assay [9] was “inactive” each time.
Take `Cn1cc(/C=C/c2ccc3ccccc3n2)c2ccccc21`: the Potency entry in assay [7], in assay [8] and in [9] was “inactive” each time.
On to `CCOC(=O)c1ccc(N(C(=O)c2ccccc2)c2ccccc2)cc1`, for which the Potency entry in assay [7] and in assay [8] was “inactive” throughout.
For `Cc1c(CN2CCC(Nc3ncnc4sc(CC(F)(F)F)cc34)CC2)ccc2c1cc(C#N)n2Cc1cn[nH]c1`, the Potency in assay [1] was 3.32 µM (active). In addition, the Potency entry in [2] and in assay [4] was “inactive” throughout. The Z-AUC is -0.417 (inactive) in [5], -0.643 in assay [5] (setting [10]) and -0.075 in assay [5] (measured here: PEO4 Z-AUC).
In the case of `COc1ccc(Cl)cc1NC(=O)CN(C)Cc1cccs1`, the Potency result in assay [7] and in [8] was “inactive” each time.
`C=CCOc1ccc(Br)cc1/C=C1/SC(=Nc2ccc(C(=O)O)cc2)NC1=O`: the Potency in [7] was 30.1 µM (active). The Potency result in [8] and in assay [9] was “inactive” in each case.
Turning to `Cc1ccc2nccc(/C=C/c3ccc(N(C)C)cc3)c2c1`, the Potency entry in assay [7], in assay [8] and in [9] was “inactive” throughout.
As to `CN1CC(O)C2=CC(=O)C(=O)C=C21` (stereo unspecified), the Potency in [7] is 2.8 µM (active). For the same compound, the Potency result in [8] and in assay [9] was “inactive” throughout.
With `Cc1cc(/C=C/c2ccnc3ccccc23)ccc1N(C)C`, the Potency result in assay [7], in [8] and in assay [9] was “inactive” throughout.
Turning to `COc1ncc(Nc2ncc(C(C)N3CCN(S(C)(=O)=O)CC3)cc2-c2nc(C)nc(N)n2)cc1F` (stereo unspecified), the Potency result in [1], in assay [2] and in assay [4] was “inactive” throughout. For the same compound, the Z-AUC in assay [5] was 0.314 (inactive); in assay [5] (setting [10]), 0.577; in [5] (measured here: PEO4 Z-AUC), 0.144.
With `COC(=O)c1cc(Br)c(=O)n(CCC2=CCCCC2)c1`, the Potency result in assay [7] and in [8] was “inactive” throughout. Moreover, the activation in assay [9] is 0% [at 17.1 µM, percent relative to cAMP agonist control] (inactive).
As to `Nc1cc(N)cc(N)c1`, the Potency in assay [7] was 28 µM (active).
As for `Cc1cc(O[C@@H](CCC(F)(F)F)c2ccc(C(=O)NCCC(=O)O)cc2)cc(C)c1-c1ccc(C(C)(C)C)cc1`, the Potency entry in [1] and in assay [2] was “inactive” each time. Also, the Z-AUC is 0.000666 (inactive) in assay [5], 0.0877 in assay [5] (setting [10]) and -0.261 in assay [5] (measured here: PEO4 Z-AUC).
With `COc1ccc(C2CN=NC23CCc2ccccc2C3=O)cc1` (stereo unspecified), the Potency result in assay [7], in [8] and in assay [9] was “inactive” throughout.
As for `COc1ccc(SC[C@H](Cc2ccccc2)N2CC[C@@H](C)CCC2=O)cc1`, the Potency result in assay [7] was “inactive”.
`COc1ccc(C(=O)c2ccc(OC)cc2OC)cc1`: the Potency result in assay [7] and in assay [8] was “inactive” in each case.
With `CCN1C(=O)N2Cc3cc(OC)cc(OC)c3[C@@H](C)C=C2C12CCN(Cc1cc(C)cc(C)c1)CC2`, the Potency in assay [1] is 18.6 µM (active). For the same compound, the Potency entry in assay [2] and in assay [4] was “inactive” each time. Moreover, the values for the Z-AUC in assay [5], in assay [5] (setting [10]) and in assay [5] (measured here: PEO4 Z-AUC) were -1 (inactive), -1.06 and -1.16, respectively.
Regarding `O=C(CN1Cc2ccccc2OC(c2ccsc2)C1)N1CCN(Cc2ccc3c(c2)OCO3)CC1` (stereo unspecified), the Potency entry in assay [7], in assay [8] and in assay [9] was “inactive” in each case.
